Test results from PubChem BioAssay (NCI).
This is part of a sample that, as a whole, favours compounds with a hit. Of some 83,000 tested, about 20% had one in any assay.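 Values shown are percent growth following 48 h exposure of cells in 96-well plates to a single concentration of compound; below 10 was considered active.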 Values without a mark were called inactive. Active and inactive are the calls of the source.

Assays:
Experiment in all cases: NCI-60 one-dose screen, 48 h (100 = growth as untreated, 0 = no growth, -100 = all killed)
Conditions in all cases: 10 µM unless noted
NCI-H23 lung = tested on: NCI-H23 lung
NCI-H226 lung = tested on: NCI-H226 lung
NCI-H322M lung = tested on: NCI-H322M lung
HOP-62 NSCLC = tested on: HOP-62 NSCLC
NCI-H460 lung = tested on: NCI-H460 lung
HOP-92 NSCLC = tested on: HOP-92 NSCLC
NCI-H522 lung = tested on: NCI-H522 lung
A549/ATCC NSCLC = tested on: A549/ATCC NSCLC
786-0 renal = tested on: 786-0 renal
COLO 205 colon = tested on: COLO 205 colon
DU-145 prostate = tested on: DU-145 prostate
K-562 leukemia = tested on: K-562 leukemia
MALME-3M melanoma = tested on: MALME-3M melanoma
MDA-MB-231 breast = tested on: MDA-MB-231 breast
RXF 393 renal = tested on: RXF 393 renal
SF-268 CNS = tested on: SF-268 CNS
SF-295 CNS = tested on: SF-295 CNS
SF-539 CNS = tested on: SF-539 CNS
UACC-257 melanoma = tested on: UACC-257 melanoma
M14 melanoma = tested on: M14 melanoma

| Structure (SMILES) | growth (NCI-H23 lung) | growth (NCI-H226 lung) | growth (NCI-H322M lung) [%] | growth (HOP-62 NSCLC) | growth (NCI-H460 lung) | growth (HOP-92 NSCLC) | growth (NCI-H522 lung) | growth (A549/ATCC NSCLC) | growth (786-0 renal) | growth (COLO 205 colon) | growth (DU-145 prostate) | growth (K-562 leukemia) | growth (MALME-3M melanoma) | growth (MDA-MB-231 breast) | growth (RXF 393 renal) | growth (SF-268 CNS) | growth (SF-295 CNS) | growth (SF-539 CNS) | growth (UACC-257 melanoma) | growth (M14 melanoma) |
| --- | --- | --- | --- | --- | --- | --- | --- | --- | --- | --- | --- | --- | --- | --- | --- | --- | --- | --- | --- | --- |
| CN(Cc1cccc(C(F)(F)F)c1)C(=O)[C@@H](CC(=O)N1CCC(N2CCCCC2)CC1)N1C(=O)[C@@H](N2C(=O)OC[C@@H]2c2ccccc2)[C@H]1/C=C/c1ccccc1 | 93.9% | 85.1% | 93.5 | 81.2% | 89% | 58.7% | 96.1% | 80.6% | 75.4% | 72.2% | 103% | 65.7% | 96.8% | 55.7% | 76.3% | 77.8% | 90.8% | 81.9% | 88.9% | 98.7% |
| Cc1ccccc1-n1nnc(C(=O)Nc2nc3ccc(F)cc3s2)c1C | 55.7% | 48.4% | 71.2 | 86% | 65.7% | 55.7% | 66.4% | 64.5% | 76.2% | 80.5% | 66.9% | 35.3% | 50.6% | 82% | 65.6% | 73% | 60.5% | 79.9% | 55.7% | 49.3% |
| CC(C)CCSC1=CC(=O)c2ccccc2C1=O | 78% | 69.6% | 79.6 | 78.4% | 103% | -74.5% (active) | -68.9% (active) | 79.7% | 90.6% | 132% | 77% | 19.3% | -23.5% (active) | 0.131% (active) | 43.8% | 74.6% | 103% | 94.4% | 58.6% | 68.3% |
| CCN(CC)CCCCCCNc1cccc2cc(Br)cnc12 | 85.7% | 108% | 94.3 | 118% | 87.3% | 71.6% | 26.7% | 97.8% | 92.8% | 89.9% | 91.4% | -27.8% (active) | 47.9% | 67.9% | 91% | 74.9% | 84.8% | 94.4% | 80.7% | 50.1% |
| COc1cc2c(cc1OC(C)=O)C(=O)CCCC2 | 93.6% | 98.1% | 89.9 | 75.4% | 105% | 79% | 78% | 85.8% | 86.9% | 135% | 128% | 186% | 93.3% | 112% | 94.2% | 107% | 107% | 90.9% | 86.7% | 87.9% |
| CCc1cccc(Cl)c1 | 111% | 99.2% | 108 | 103% | 110% | 93.2% | 92.9% | 98.8% | 105% | 117% | 111% | 114% | 120% | 112% | 114% | 106% | 110% | 104% | 94% | 101% |
| C#C[C@]1(O)CC[C@H]2[C@@H]3CC=C4c5nc(Nc6ccccn6)sc5CC[C@]4(C)[C@H]3CC[C@@]21C | 34.7% | 38.1% | 35.8 | -10.4% (active) | 4.83% (active) | -24.5% (active) | -6.06% (active) | 14.5% | -69.6% (active) | 35% | 17.2% | 2.53% (active) | 10.9% | -23.1% (active) | -66% (active) | -24% (active) | -72.2% (active) | -64.7% (active) | -54.7% (active) | -35.9% (active) |
| CCC(Br)(CC)C(=O)c1ccc(OCC(=O)O)c(Cl)c1Cl | 103% | 87.4% | 112 | 119% | 96% | 102% | 82.1% | 91.5% | 117% | 108% | 114% | 114% | 107% | 107% | 88.8% | 100% | 81.6% | 96.9% | 124% | 116% |
| O=S(=O)(NCc1ccccc1)c1ncnc2nc[nH]c12 | 106% | 99.4% | 109 | 103% | 117% | 117% | 95.5% | 86.5% | 107% | 109% | 111% | 97.1% | 117% | 107% | 114% | 110% | 104% | 98.1% | 92.7% | 108% |
| CCOc1cc(/C=N\NC(=O)N/N=C/c2ccc(O)c(OCC)c2)ccc1O | 33% | 55.5% | 50.7 | 38.9% | 11.8% | 80.7% | -18.6% (active) | 59.4% | 28.6% | 42.7% | 14.9% | 10.6% | 60.2% | 51.5% | 24.9% | 45.7% | 18% | -9.06% (active) | 61.9% | 19.3% |
| Cn1ncc2c(Nc3ccc(O)cc3)nc(Cl)nc21 | 107% | 91.2% | 96.6 | 95.8% | 108% | 104% | 88% | 96% | 111% | 108% | 113% | 90.5% | 128% | 93.7% | 96% | 97.7% | 109% | 96.6% | 105% | 111% |
| CCN(CC)c1ccc2cc(C(Nc3ccc(Br)c(C(F)(F)F)c3)c3nnnn3C(C)(C)C)c(=O)oc2c1 (stereo not given) | 100% | 86.1% | 99.6 | 94% | 91.9% | 87.5% | 77.9% | 86.3% | 99.8% | 101% | 103% | 88.2% | 88% | 86.9% | 82.9% | 85.3% | 103% | 101% | 93.3% | 103% |
| CCOC(=O)C(c1ccccc1)N1C(=O)c2ccccc2C1=O (stereo not given) | 87.2% | 106% | 96.2 | 95.8% | 100% | 82% | 96.8% | 97.6% | 102% | 98.5% | 107% | 114% | 94.9% | 103% | 105% | 99.7% | 100% | 97.9% | 91.9% | 96.7% |
| CCCCCn1c(C)cc(/C=C\c2ccc3cc(C)ccc3[n+]2C)c1C | 3.14% (active) | -58.4% (active) | 30.3 | -58.9% (active) | -75.1% (active) | -64% (active) | -36.7% (active) | -84.5% (active) | -76.7% (active) | -92.5% (active) | -52.3% (active) | 9.64% (active) | -67.5% (active) | -46.8% (active) | -60.8% (active) | -61% (active) | -90.9% (active) | -85.8% (active) | -99.1% (active) | -71.2% (active) |
| Cc1ccc(S(=O)(=O)NCCCNc2nccc(-c3c(-c4cccc(F)c4)nc4occn34)n2)cc1 | 102% | 67.6% | 77.9 | 88.5% | 75.7% | 82.5% | 71.6% | 53.2% | 73.3% | 66% | 73.8% | 36.7% | 64.6% | 64% | 77.7% | 61.6% | 100% | 95.1% | 91.5% | 57% |
